The values that follow come from PubChem BioAssay (NCATS).

The nature of experiment [1]: Validation of Assay for Modulators of Lamin A Splicing (AID 1459; active = well fitted curve in the direction sought with a large enough effect in the signal ratio; the % refers to the signal ratio;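 also: cells exposed to compound for two days before reading; 0% is about no effect; ratio rise marks activators and ratio drop marks inhibitors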). The essentials:
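S3 HeLa cells stably expressing a lamin A-EGFP splicing minigene and DsRed2 were seeded at 600 cells/well in Opti-MEM with 2% FBS, pin-dosed, and incubated 48 hrs at 37 °C, 5% CO2. Laser-scanning cytometry (488 nm) gave GFP/RFP total intensity ratio.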

The nature of experiment [2]: qHTS Assay for Lipid Storage Modulators (AID 1519; calls by dose curve; as to activity change, negative = inhibition: % is scaled to controls: 0 for no effect and ±100 for the full control effect). The note with it: Drosophila S3 cells, BODIPY lipid droplet/cell ratio, laser cytometry, cells loaded with oleic acid; for activity change, negative = inhibition: at 57.5 µM (top of the series). The essentials: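 Cells seeded at 5,000 per well were treated with compounds over a concentration series and loaded with oleic acid (400 uM, as added). Lipid droplet fluorescence (488 nm excitation, 500-530 nm channel) was read by laser-scanning cytometry and normalized to 20 uM Triacsin C.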

In experiment [3] the target is DNA repair nuclease/redox regulator APEX1 (Homo sapiens) (UniProt P27695). Nature of the experiment: qHTS Validation Assay for Inhibitors of the Human Apurinic/apyrimidinic Endonuclease 1 (APE1) (AID 1705;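 also: TAMRA fluorescence gain over two minutes as APE1 cuts a quenched THF abasic duplex; % is scaled to controls: 0 for no effect and ±100 for the full control effect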). The essentials: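 Human APE1 was preincubated with compound for 15 min at room temperature, then 50 nM (final) THF-abasic double-stranded DNA substrate bearing 5'-TAMRA and 3'-BHQ-2 was added. Incision-driven fluorescence rise (ex 525/em 598 nm) was read kinetically.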
Sequence of DNA repair nuclease/redox regulator APEX1 (Homo sapiens) (P27695 whole entry, looked up): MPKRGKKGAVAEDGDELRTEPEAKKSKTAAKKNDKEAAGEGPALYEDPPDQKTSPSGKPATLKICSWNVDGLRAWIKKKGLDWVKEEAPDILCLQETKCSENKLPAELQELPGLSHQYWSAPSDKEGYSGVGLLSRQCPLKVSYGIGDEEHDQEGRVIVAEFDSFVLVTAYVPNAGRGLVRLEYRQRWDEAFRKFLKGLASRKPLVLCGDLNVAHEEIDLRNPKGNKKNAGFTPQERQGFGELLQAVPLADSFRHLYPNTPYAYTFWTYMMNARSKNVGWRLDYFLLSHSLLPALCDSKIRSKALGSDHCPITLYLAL

The nature of experiment [4]: Counterscreen for APE1 Inhibitors: Fluorescent Dye Displacement Validation Assay (AID 1707).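 Also: plate controls were ThO with dsDNA and no compound for no effect and ThO without dsDNA for full effect.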 The essentials:
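Assay buffer: Tris-HCl pH7.5 with 50mM NaCl, 2 mM MgCl2, 0.01% Tween-20. Dye 250 nM, duplex 50 nM final. Readout: decrease in ThO endpoint fluorescence, 480 nm excitation, 540 nm emission.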

Experiment [5] in a line: qHTS for differential inhibitors of proliferation of Plasmodium falciparum line 3D7 (AID 1876).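 Also: parasite growth measured after three days of culture; 0% = vehicle wells and -100% = reference inhibitor wells.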
Experiment [6] is described as follows: qHTS for differential inhibitors of proliferation of Plasmodium falciparum line D10 (AID 1877).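 Also: parasites grown with compound for 72 h before DNA staining; plate controls were vehicle wells for no effect and reference inhibitor wells for full effect.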
Experiment [7] concerns the target ATP-dependent DNA helicase Q1 (Homo sapiens) (UniProt P46063). Nature of the experiment: qHTS Validation Assay for Inhibitors of RecQ-Like Dna Helicase 1 (RECQ1) (AID 2353).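 Also: plate controls were DMSO vehicle for no effect and enzyme-free control for full effect.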 The essentials:
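50 nM RECQ1T1 preincubated 15 min with compound in Tris pH 8.0 buffer with MgCl2, DTT, Tween-20 and 2.5 ug/ml poly(dI-dC); started with 200 nM TAMRA/BHQ-2 forked duplex and 2 mM ATP. Unwinding read as fluorescence (525/598 nm), two reads 2 h apart.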

Experiment [8] is described as follows: Validation screen for small molecules that induce DNA re-replication in MCF 10A normal breast cells (AID 463097). Also: 0% is about no effect; nearly all actives have a fitted effect of over 60% in size. The essentials:
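Readout: Hoechst nuclear fluorescence intensity, 405 ex / 500-530 em, by scanning plate imager; re-replication scored as increase in nuclei with elevated DNA content. Cells exposed to compound 48 hr, 37 C, 5% CO2 beforehand.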

A short description of experiment [9]: Quantitative high throughput screen for delayed death inhibitors of the malarial parasite plastid, 96 hour incubation (AID 488745). Also: % is scaled to controls: 0 for no effect and ±100 for the full control effect; nearly all actives have a fitted effect of over 70% in size. The essentials: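 P. falciparum carrying an integrated firefly luciferase reporter, grown in erythrocytes (2% hematocrit, 0.1% parasitemia final) in RPMI 1640/0.5% Albumax, was exposed to compound for 96 h (two generations) at 37 C, 5% CO2. Luminescence decrease indicated growth inhibition.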

A short description of experiment [10]: Quantitative high throughput screen for delayed death inhibitors of the malarial parasite plastid, 48 hour incubation (AID 488752). Also: % is scaled to controls: 0 for no effect and ±100 for the full control effect; nearly all actives have a fitted effect of over 65% in size. The essentials:
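Erythrocytes infected with P. falciparum carrying an integrated firefly luciferase reporter (2% hematocrit, 0.1% parasitemia final) were exposed to compounds in RPMI 1640/0.5% Albumax for 48 h at 37 C, 5% CO2. Growth inhibition was scored as reduced luminescence.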

The target of experiment [11] is Transient receptor potential cation channel subfamily V member 1 (Homo sapiens) (UniProt Q8NER1). Nature of the experiment: HTS Assay for Compounds that Act as Enhancers of the Vanilloid Receptor 1 (AID 488979). Also: 0% is about no effect. The essentials:
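Calcium influx kinetics via Fluo-8 (480/520 nm) in TRPV1-expressing cells, 2000/well cultured overnight at 35.5C. Compound-alone read 3 min (agonist phase), followed by EC20 capsaicin challenge for 2 min (enhancer phase).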

Experiment [12] addresses Thyrotropin receptor (Homo sapiens) (UniProt P16473). Nature of the experiment: qHTS Assay for Antagonists of the Thyroid Stimulating Hormone Receptor (AID 488980). Also: 0% is about no effect. The essentials: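 HEK293 cells transfected with human TSHR, suspended in HEPES-buffered HBSS with 70 uM RO 20-1724, were treated with compounds plus TSH at EC80 (4 nM final). cAMP was measured by competitive HTRF (cryptate anti-cAMP antibody, cAMP-d2 acceptor).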

Experiment [13] concerns the target Thyrotropin-releasing hormone receptor (Homo sapiens) (UniProt P34981). Nature of the experiment: qHTS for Small Molecule Agonists and Allosteric Enhancers of Human TRH Receptor: Validation Screen for Agonists (AID 493127;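 active = calcium activation more than 3 SD above the typical response in the agonist read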;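 also: intracellular calcium rise by fluo-8 fluorescence before TRH EC20 addition; 0% is about no effect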). The note with it: TRH receptor agonist cell assay; at 2 µM; stronger effect = higher value. The essentials: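 TRHR-expressing cells were plated overnight in serum-containing medium, then loaded with fluo-8 calcium dye at room temperature for 30 min–1.5 h. After a 10 s baseline, compound was pin-transferred and calcium fluorescence (ex 480/em 530) read kinetically for agonist response.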

Experiment [14] addresses Galactokinase (Homo sapiens) (UniProt P51570). Nature of the experiment: qHTS Validation Assay for Inhibitors of Human Galactokinase (GALK) (AID 493189). Also: 0% is about no effect. The essentials:
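GALK (5 nM) with 35 uM ATP and 100 uM galactose in HEPES pH8.0, MgCl2, NaCl, DTT, BSA; 1 h at room temperature. Residual ATP read by Kinase-Glo Plus luminescence after 10 min.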

A short description of experiment [15]: Validation screen for small molecules that induce DNA re-replication in SW480 colon adenocarcinoma cells (AID 504364). Also: 0% is about no effect. The essentials: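 SW480 cells seeded at 250 per well were exposed to compound or DMSO for 48 hr at 37 C, 5% CO2, then stained with Hoechst for 40 min. DNA content per nucleus was imaged (405 nm ex, 500-530 nm em).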
Experiment [16] in a line: qHTS for differential inhibitors of proliferation of Plasmodium falciparum line GB4 (AID 1816).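 Also: parasite growth measured after 72 h incubation.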 Also: potency is read from the fitted curve at half-maximal effect.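 As to activity change, negative = inhibition: 0% = vehicle DMSO and -100% = reference inhibitor.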 As to conditions: Potency: Plasmodium falciparum GB4 proliferation inhibition.
Experiment [17] in a line: qHTS for differential inhibitors of proliferation of Plasmodium falciparum line HB3 (AID 1886).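 Also: parasites grown with compound for 72 h before SYBR Green readout.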 Also: potency is read from the fitted curve at half-maximal effect.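 As to activity change, negative = inhibition: plate controls were vehicle for no effect and reference inhibitor for full effect.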 The note with it: Potency: Plasmodium falciparum HB3 proliferation inhibition.
The mark [18] stands for this setting: measured here: cell count channel max response.
Where [19] appears, read: measured here: lipid channel max response.

Results filed as inconclusive are left out. Activity calls are given as the source filed them. Unless noted, calls follow the shape of the dose curve; as a rule, active = well fitted curve in the direction sought with a large enough effect; inconclusive = small, poorly fitted or top-dose-only effect, or another doubt; inactive = no such curve, though single readings can be large; an effect the other way counts as inactive or inconclusive.

Sequence of Thyrotropin receptor (Homo sapiens) (P16473 whole entry, looked up): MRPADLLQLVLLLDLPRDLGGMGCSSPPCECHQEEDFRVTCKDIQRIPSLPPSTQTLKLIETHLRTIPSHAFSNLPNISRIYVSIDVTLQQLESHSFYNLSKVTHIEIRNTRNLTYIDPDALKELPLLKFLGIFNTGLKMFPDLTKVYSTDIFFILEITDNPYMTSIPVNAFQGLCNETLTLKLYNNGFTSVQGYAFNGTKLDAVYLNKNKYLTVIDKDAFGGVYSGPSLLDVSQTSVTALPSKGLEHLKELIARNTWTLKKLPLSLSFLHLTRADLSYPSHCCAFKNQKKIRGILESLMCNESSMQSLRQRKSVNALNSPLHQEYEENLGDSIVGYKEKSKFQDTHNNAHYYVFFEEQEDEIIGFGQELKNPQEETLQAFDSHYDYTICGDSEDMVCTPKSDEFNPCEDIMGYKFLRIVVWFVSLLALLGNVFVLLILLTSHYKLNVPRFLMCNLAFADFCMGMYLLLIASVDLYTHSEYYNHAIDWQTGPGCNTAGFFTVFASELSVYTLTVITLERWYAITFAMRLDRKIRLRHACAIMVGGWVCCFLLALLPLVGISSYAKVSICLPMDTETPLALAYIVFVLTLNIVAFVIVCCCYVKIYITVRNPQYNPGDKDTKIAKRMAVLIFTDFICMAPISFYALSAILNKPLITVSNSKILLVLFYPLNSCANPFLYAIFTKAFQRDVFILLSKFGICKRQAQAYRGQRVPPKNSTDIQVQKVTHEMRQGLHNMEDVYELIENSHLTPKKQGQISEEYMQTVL
Sequence of Transient receptor potential cation channel subfamily V member 1 (Homo sapiens) (Q8NER1 whole entry, looked up): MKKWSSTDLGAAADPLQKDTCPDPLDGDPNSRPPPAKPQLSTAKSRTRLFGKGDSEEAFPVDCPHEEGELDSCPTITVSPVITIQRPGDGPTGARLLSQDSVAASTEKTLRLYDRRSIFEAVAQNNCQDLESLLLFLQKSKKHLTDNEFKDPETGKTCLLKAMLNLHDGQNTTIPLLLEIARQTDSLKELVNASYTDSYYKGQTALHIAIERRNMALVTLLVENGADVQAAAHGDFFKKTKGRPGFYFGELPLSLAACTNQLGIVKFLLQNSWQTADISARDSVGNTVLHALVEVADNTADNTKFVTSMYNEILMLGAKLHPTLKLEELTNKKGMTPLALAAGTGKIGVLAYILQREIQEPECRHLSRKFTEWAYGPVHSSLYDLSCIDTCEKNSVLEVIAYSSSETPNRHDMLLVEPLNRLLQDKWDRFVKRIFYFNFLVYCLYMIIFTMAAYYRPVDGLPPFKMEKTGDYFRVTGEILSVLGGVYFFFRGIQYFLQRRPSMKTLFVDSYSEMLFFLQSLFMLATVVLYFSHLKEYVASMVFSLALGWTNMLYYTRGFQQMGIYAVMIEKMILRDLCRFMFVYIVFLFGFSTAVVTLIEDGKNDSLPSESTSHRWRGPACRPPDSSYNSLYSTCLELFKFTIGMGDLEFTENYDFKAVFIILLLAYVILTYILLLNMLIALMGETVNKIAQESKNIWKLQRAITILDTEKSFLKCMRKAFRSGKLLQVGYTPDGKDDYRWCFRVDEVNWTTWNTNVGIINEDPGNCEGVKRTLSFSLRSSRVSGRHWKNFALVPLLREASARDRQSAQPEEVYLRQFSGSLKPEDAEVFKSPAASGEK
Sequence of ATP-dependent DNA helicase Q1 (Homo sapiens) (P46063 whole entry, looked up): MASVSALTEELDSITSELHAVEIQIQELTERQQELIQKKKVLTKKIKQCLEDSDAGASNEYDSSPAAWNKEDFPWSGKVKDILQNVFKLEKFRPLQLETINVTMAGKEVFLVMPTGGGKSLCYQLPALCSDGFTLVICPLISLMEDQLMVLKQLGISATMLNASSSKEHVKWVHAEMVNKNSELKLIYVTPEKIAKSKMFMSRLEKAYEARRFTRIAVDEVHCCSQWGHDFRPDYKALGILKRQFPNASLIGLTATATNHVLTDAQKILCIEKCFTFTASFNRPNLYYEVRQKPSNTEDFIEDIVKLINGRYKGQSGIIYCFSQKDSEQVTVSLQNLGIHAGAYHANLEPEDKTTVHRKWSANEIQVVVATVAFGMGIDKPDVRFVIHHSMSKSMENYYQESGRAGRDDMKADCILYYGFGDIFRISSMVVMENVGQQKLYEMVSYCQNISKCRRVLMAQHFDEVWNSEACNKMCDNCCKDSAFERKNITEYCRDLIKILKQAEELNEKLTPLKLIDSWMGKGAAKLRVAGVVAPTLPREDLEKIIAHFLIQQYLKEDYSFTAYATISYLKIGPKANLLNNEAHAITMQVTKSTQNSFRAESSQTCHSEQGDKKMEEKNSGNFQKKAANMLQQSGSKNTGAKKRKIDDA
Sequence of Thyrotropin-releasing hormone receptor (Homo sapiens) (P34981 whole entry, looked up): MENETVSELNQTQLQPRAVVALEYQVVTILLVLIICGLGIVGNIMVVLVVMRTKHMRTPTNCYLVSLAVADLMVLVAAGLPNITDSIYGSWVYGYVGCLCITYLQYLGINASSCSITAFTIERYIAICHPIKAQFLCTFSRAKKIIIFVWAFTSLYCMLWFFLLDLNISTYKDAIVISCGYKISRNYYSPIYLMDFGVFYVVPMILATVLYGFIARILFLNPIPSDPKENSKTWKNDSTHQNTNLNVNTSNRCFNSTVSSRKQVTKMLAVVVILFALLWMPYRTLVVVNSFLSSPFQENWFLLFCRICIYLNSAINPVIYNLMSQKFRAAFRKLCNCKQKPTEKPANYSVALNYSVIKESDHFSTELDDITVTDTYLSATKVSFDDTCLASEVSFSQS
Sequence of Galactokinase (Homo sapiens) (P51570 whole entry, looked up): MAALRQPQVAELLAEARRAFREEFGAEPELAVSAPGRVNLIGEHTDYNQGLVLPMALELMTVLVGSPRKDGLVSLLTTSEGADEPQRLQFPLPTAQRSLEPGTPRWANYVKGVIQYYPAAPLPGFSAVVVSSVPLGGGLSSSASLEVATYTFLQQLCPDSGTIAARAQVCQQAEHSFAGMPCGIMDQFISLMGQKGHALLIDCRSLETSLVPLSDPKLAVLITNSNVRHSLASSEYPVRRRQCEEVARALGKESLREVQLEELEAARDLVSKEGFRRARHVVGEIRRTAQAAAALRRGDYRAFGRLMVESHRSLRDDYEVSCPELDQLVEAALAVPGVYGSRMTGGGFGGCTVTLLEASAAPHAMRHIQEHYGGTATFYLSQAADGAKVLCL

Regarding `N=C1Sc2ccccc2C2=NCCCN12`, the result in experiment [1], in [8], in experiment [11], in [12], in [14] and in experiment [15] was inactive. In addition, in [2], the activity change, negative = inhibition was -3.51% (inactive). Besides, the max response is -6.86% in [2] (setting [18]) and -8.77% in experiment [2] (setting [19]). Besides, the Potency result in experiment [3], in experiment [4], in experiment [5], in experiment [6], in experiment [7] and in [9] was “inactive” in each case. For the same compound, in experiment [10], the Potency result is “inactive”. Further, the activation in experiment [13] is 0.125% (inactive).
Take `Nc1nc(SCc2ccc([N+](=O)[O-])cc2)c2ncn([C@@H]3O[C@H](CO)[C@H](O)[C@H]3O)c2n1`: the result in experiment [1], in [8], in experiment [11], in experiment [12], in experiment [14] and in experiment [15] was inactive. In addition, the activity change, negative = inhibition in experiment [2] is -2% (inactive). In addition, the max response in experiment [2] (setting [18]) is -35.2%; in experiment [2] (setting [19]) it was -38%. Also, the Potency result in [3], in experiment [4], in experiment [6], in experiment [7], in experiment [9] and in experiment [10] was “inactive” in each case. Moreover, the activation in experiment [13] is 0.75% (inactive).
On to `Nc1ncnc2c1nc(Sc1ccc(Cl)cc1)n2[C@H]1O[C@@H]2COP(=O)(O)O[C@H]2[C@@H]1O`, for which the compound was called inactive in experiment [1], in [8], in [11], in experiment [12], in [14] and in experiment [15]. Besides, the Potency entry in experiment [3], in experiment [4], in experiment [7], in experiment [9] and in [10] was “inactive” each time. Also, the Potency was 7.94 µM (active) in experiment [16] and 10 µM (active) in experiment [17]. The activation in experiment [13] is 1.31% (inactive).
As to `COc1cc(=O)n(C)c2c(OCC(O)C(C)(C)O)cccc12` (stereo not drawn), the compound was called inactive in [1], in experiment [8], in experiment [11], in [12], in experiment [14] and in experiment [15]. Moreover, the Potency result in experiment [3], in [4], in [16], in experiment [5], in [6] and in experiment [17] was “inactive” each time. In addition, the Potency result in experiment [7], in experiment [9] and in [10] was “inactive” in each case. The activation in [13] was 0.812% (inactive).
For `CCn1c(=O)c2[nH]c(-c3ccccc3)nc2n(CC)c1=O`, the result in experiment [1], in experiment [8], in experiment [11], in experiment [12], in experiment [14] and in experiment [15] was inactive. Besides, the Potency result in [3], in [4], in [16], in [5], in experiment [6] and in experiment [17] was “inactive” throughout. In addition, the Potency result in experiment [7] and in [10] was “inactive” each time. Also, in [13], the activation was 0.688% (inactive).
